Reference: PubChem BioAssay (Tox21)
Results filed as inconclusive are left out. Active and inactive are the calls of the source. The call rests on the fitted dose curve; in most records, active means well fitted cell-killing curve with a large enough effect in the repeat runs; inconclusive means weak or mixed curves, or effect the other way; inactive means flat fitted curve, though single readings scatter.

Experiment: Caspase-3/7 induction in HepG2 cells by small molecules, qHTS cell viability counter screen (AID 1346981); further: nearly all actives have a fitted effect of over 30% in size
Conditions: CellTiter-Fluor fluorescence, 17 h; series mostly up to 92.4 µM; activity change, negative = cytotoxicity: at the top concentration
Description: U.S. Tox21 Program National Center for Advancing Translational Sciences [NCATS] NIH Chemical Genomics Center [NCGC] U.S. Environmental Protection Agency [EPA] National Institutes of Environmental Health Sciences [NIEHS] National Toxicology Program [NTP] U.S. Food and Drug Administration [FDA] Tox21 Assay Overview: Apoptosis is a process of programmed cell death and plays a central role in the development of multicellular organisms. It is a highly regulated process and induces cell death by activating caspases, which are the members of cysteine aspartic acid-specific protease (caspase) family. Caspases involved in apoptosis are classified by their mechanism of action as initiator caspases (caspase-2, -8, -9 and -10) and executioner caspases (caspase-3, -6, and -7). Inhibition of apoptosis results in number of cancers, autoimmune diseases, inflammatory diseases and viral infection. To identify small molecule compounds that induce apoptosis, a homogeneous, luminescent Caspase-Glo 3/7 assay was used. Wild type HepG2 cells were used to screen Tox21 libraries for identifying caspase-3/7 activity inducers. Also cytotoxicity of the compounds was tested in parallel by measuring the cell viability using CellTiter-Fluor assay system in the same wells.
Tox21 Assay Protocol Summary: HepG2 cells were dispensed at 2,000 per well in 5uL of culture medium into white solid bottom 1536-well plates (Corning Life Sciences, Corning, NY) using a Multidrop Combi (Thermo Scientific, Waltham, MA) dispenser. The assay plates were incubated at 37 C and 5% CO2 for 5hr, and then 23nL of compounds dissolved in DMSO and positive control were transferred using a Pintool station ([…], San Diego, CA). The assay plates were incubated at 37C and 5% CO2 for 17hr. For cytotoxicity read, after 16hr incubation at 37C, 1uL CellTiter-Fluor reagent (Promega Corporation, Madison, WI) was added to each well of the assay plates using Flying Reagent Dispenser (FRD, Aurora Discovery, San Diego, CA). After 1hr incubation at 37C and 5% CO2, the fluorescence signal was quantified using a ViewLux plate reader (PerkinElmer, Shelton, CT).
On the % scale 0 is the no-effect control and ±100 the full control effect.

SMILES | activity change, negative = cytotoxicity
CC(=O)[C@H]1CC[C@H]2[C@@H]3CC[C@H]4C[C@H](O)CC[C@]4(C)[C@H]3C(=O)C[C@]12C | -3.8% [at 42.5 µM] (inactive)
COc1ccc2c(c1OC)CN1CCc3cc4c(cc3C1C2)OCO4 (stereo not given) | -4.29% [at 42.5 µM] (inactive)
C1CCC(C2CCCCC2)CC1 | -0.096% (inactive)
O=[N+]([O-])c1cccc2c([N+](=O)[O-])cccc12 | 1.77% (inactive)
COC(=O)c1ccccc1S(=O)(=O)NC(=O)N(C)c1nc(C)nc(OC)n1 | -12.6% (inactive)
CCC(=O)C(CCN(C)C)(c1ccccc1)c1ccccc1 | 0.0584% [at 42.5 µM] (inactive)
CN(C)CCc1ccc(O)cc1 | 2.1% [at 42.5 µM] (inactive)
CC(C)(C)C(=O)C(Oc1ccc(Cl)cc1)n1cncn1 (stereo not given) | -0.788% (inactive)
Cc1ncc2n1-c1ccc(Cl)cc1C(c1ccccc1F)=NC2 | 14.1% [at 42.5 µM] (inactive)
CC1CCC(=O)O1 (stereo not given) | -1.37% (inactive)
ClCC(Cl)(Cl)Cl | 2% (inactive)
O=C(Oc1ccc(Br)cc1)N1CCN2CCC1CC2 | -3.19% (inactive)
COC(=O)COc1ccc(Cl)cc1Cl | 1.53% (inactive)
CCOP(=S)(OCC)SCSc1ccc(Cl)cc1 | 5.36% (inactive)
CC(C(O)c1ccccc1)N(C)C/C=C/c1ccccc1 (stereo not given) | -4.81% [at 42.5 µM] (inactive)
CCC1(c2ccccc2)C(=O)NC(=O)NC1=O | -0.979% (inactive)
C[N+](C)=CCl | -1.12% (inactive)
Cc1cc(C)nc(Nc2ccccc2)n1 | 0.802% (inactive)
CC(C=O)Cc1ccc2c(c1)OCO2 (stereo not given) | 9.97% (inactive)
COC(C)(C)C | 4.42% (inactive)

SMILES | activity change, negative = cytotoxicity
CC1(C)COP(Oc2ccccc2)OC1 | -1.17% (inactive)
Clc1cccc(N2CCNCC2)c1 | 4.03% [at 42.5 µM] (inactive)
Oc1c(Cl)cccc1Cl | 0.382% (inactive)
CCC(Cl)[N+](=O)[O-] (stereo not given) | 0.364% (inactive)
CNNC | -1.4% (inactive)
ClC(Br)Br | 9.68% (inactive)
COc1cc2c(cc1OC)[C@@]13CCN4CC5=CCO[C@H]6CC(=O)N2[C@H]1[C@H]6[C@H]5C[C@H]43 | -1.19% (inactive)
O=[N+]([O-])c1cccc(O)c1 | 2.14% (inactive)
CCOP(=S)(Oc1cnc(C(C)(C)C)nc1)OC(C)C (stereo not given) | -2.08% (inactive)
CCOP(=S)(OCC)SCSP(=S)(OCC)OCC | 5.15% (inactive)
NC(=S)C(N)=S | 13.7% (inactive)
O=C1OC(c2ccc(O)c(S(=O)(=O)O)c2)(c2ccc(O)c(S(=O)(=O)O)c2)c2c(Br)c(Br)c(Br)c(Br)c21 | -8.04% [at 42.5 µM] (inactive)
CCOP(=O)(N=C1SCCS1)OCC | -0.762% (inactive)
BrCCCCCCBr | -0.228% (inactive)
CCN(Cc1ccc(Cl)nc1)/C(=C/[N+](=O)[O-])NC | -0.261% [at 42.5 µM] (inactive)
CN1C(=S)CN=C(c2ccccc2)c2cc(Cl)ccc21 | 1.78% [at 42.5 µM] (inactive)
C(CCOCC1CO1)COCC1CO1 (stereo not given) | -1.7% (inactive)
CCN(CC)c1nc(C)cc(OP(=S)(OC)OC)n1 | 2.41% (inactive)
CCOP(=O)(OCC)OP(=O)(OCC)OCC | 2% (inactive)
C#CCN1C(=O)COc2cc(F)c(N3C(=O)C4=C(CCCC4)C3=O)cc21 | 5.09% (inactive)
